The list is not random: actives were taken first. Their share in the collection is about 1.6%.
GFP derepression: qHTS Assay for Epigenetic Modulators; Potency, µM (top dose mostly 46.1 µM), for inactives: top-dose GFP derepression (activation); 0.09% of 68,000 active; AID 597, 2007; mouse C127i GFP locus derepression, cytometry, 30 h; further: % of control where 0% means no effect
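Murine C127i mammary cells carrying a silenced, stably integrated CMV-driven GFP reporter were treated with compound for 30 hours at 37 C. After PBS washes, GFP-positive cells were counted by laser-scanning microplate cytometry.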
p53ts 32C tox: qHTS Screen for Compounds that Selectively Target Cancer Cells with p53 Mutations: Cytotoxicity of p53ts Cells at the Permissive Temperature | H1299-p53A138V at 32C, ATP luminescence viability, 24 h | Potency, µM (series often up to 46.1 µM), for the others: top-dose activity change, negative = cytotoxicity, actives largely listed as cytotoxic | 0.93% of 130,000 active;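 further: potency means the concentration at half of the fitted maximal effect; 0% = DMSO and -100% = full killing by reference compound; nearly all actives have a fitted effect of over 55% in size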
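Cells: H1299 p53ts (A138V), 600/well, pre-incubated 16–30 h at 37C. Cpd up to 46 uM, 24 h, 32C. Readout: ATPlite luminescence, 20 min RT. Normalization: DMSO vs tamoxifen 100 uM. AC50 by Hill equation.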
UbGFP stabilizer: Ubiquitin-GFP Assay | Ubiquitin-GFP reporter cells, proteasome inhibition, GFP fluorescence; response scale: untreated = 0%, 10 µM MG-132 = 100% | Potency, µM (doses to about 45.9 µM), without a hit: at the highest dose activation (GFP accumulation), actives largely listed as activators | 67,000 tested, under 10 active; active means well fitted activation curve with a large enough effect, not every such curve was filed as active; inconclusive means small, poorly fitted or top-dose-only effect, or another doubt; inactive means no such curve, though single readings can be large or run the other way; further: potency means the concentration at half of the fitted maximal effect
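Reporter cells (U2OS, ubiquitin-G76V-GFP fusion) are plated overnight, then treated 4 hr at 37 °C with compound titrations from 46 uM down to 2.9 nM. Activity is scaled against untreated cells and 10 uM MG-132.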
p53ts 39C kill: qHTS Screen for Compounds that Selectively Target Cancer Cells with p53 Mutations: Cytotoxicity of p53ts Cells at the Nonpermissive Temperature; H1299-p53A138V viability at 39C, ATP luminescence, 24 h; Potency, µM (titrated, usually from 46.1 µM), without a hit: at the top dose activity change, negative = cell killing, usual class: cytotoxic; 1.5% of 130,000 active; AID 902, 2007; further: potency means the concentration at half of the fitted maximal effect; on the % scale 0 is the no-effect control and ±100 the full control effect; nearly all actives have a fitted effect of over 55% in size
Peg3 imprint: qHTS Assay for Compounds that Induce Erasure of Genomic Imprints | mouse ES Peg3-LacZ reporter, beta-gal luminescence, 40 h | Potency, µM (titrated, usually from 60.7 µM), inactives show at the highest dose activity change, positive = activation, most hits filed as activators | 0.02% of 110,000 active; further: potency means the concentration at half of the fitted maximal effect
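Each well holds 300 Peg3LacZ-Neo (maternal) female ES cells incubated 40 h at 37C, 5% CO2. LacZ is measured by BetaGlo luminescence, with AC50 and maximum efficacy derived from dose-response curves.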
HBB splicing: qHTS Assay for Modulators of Hemoglobin Beta Chain Splicing; 0.06% of 65,000 active; HBB splicing reporter cell assay, activation; EGFP reporter with mutant IVS2-654 intron; response scale: normalised to 500 nM splice-correcting PNA; Potency, µM (top dose mostly 46.1 µM), inactives show top-dose activation, usual class: activators; further: potency means the concentration at half of the fitted maximal effect; 0% is about no effect
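HeLa cells stably expressing EGFP interrupted by mutant beta-globin intron 2 (IVS2-654), 500/well in 2% FCS. Treated with compound for 2 days at 37C. Splicing correction scored as total well GFP intensity (488 nm excitation, 500-520 nm emission); 500 nM antisense PNA served as control.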
* marks the source's active call; other numbers are inactive results; u = inconclusive; x = no result given; [ ] = another dose, or the depositor's remark. Unless noted, the call rests on the fitted dose curve; in most records, active means well fitted curve in the direction sought with a large enough effect; inconclusive means small, poorly fitted or top-dose-only effect, or another doubt; inactive means no such curve, though single readings can be large; an effect the other way counts as inactive or inconclusive.

SMILES | GFP derepression | p53ts 32C tox | UbGFP stabilizer | p53ts 39C kill | Peg3 imprint | HBB splicing
CCCC(=O)NCCc1c2n(c3ccc(OC)cc13)Cc1ccccc1-2 | -2.2% | 22.7% | 3.3% | -6.6% | -16.5% | -0.5%
CCCNC(=O)OC[C@H]1O[C@@H](CCO/N=C2/[C@H]3O[C@@H]3[C@@H](O)[C@H]3[C@H]2CCn2c(=O)n(-c4ccccc4)c(=O)n23)C=C[C@@H]1Oc1ccc(OC)cc1 | x | 2.4%[9.22 µM] | x | 2.2%[9.22 µM] | x | 0.4%[9.22 µM]
CCOc1ccc2nc(NC(=O)c3ccccc3)sc2c1 | x | 6.31µM* | x | u | -74.0%[10.9 µM] | x
NC(=O)c1ccccc1N/C=C/C(=O)c1ccccc1 | 0.0% | 5.01µM* | -0.3% | 10µM* | -86.8% | 0.1%
O=c1cc(-c2ccccc2O)oc2cc(O)ccc12 | x | -28.1% | x | u | x | x
CCS(=O)(=O)N1CCCc2cc(C(=O)Nc3cccc(C(C)=O)c3)ccc21 | x | -1.6% | x | 4.1% | -1.0%[10.9 µM] | x
Cc1cc(C)cc(N2C(=O)CS(=O)(=O)C23C(=O)N(Cc2ccccc2)c2ccccc23)c1 (stereo not given) | x | -2.8% | x | -10.3% | -6.8%[10.9 µM] | x
Cn1nnc(NC(=O)c2ccc(C(C)(C)C)cc2)n1 | -1.9% | 10µM* | -2.3% | 7.94µM* | -37.6% | x
COCCn1c(-c2ccc(Cl)cc2)cnc1SCC(=O)NCc1cccs1 | -0.6% | u | 7.7% | 25.1µM* | -11.8% | x
O=C1c2c(O)ccc([N+](=O)[O-])c2C(=O)c2c([N+](=O)[O-])ccc(O)c21 | x | 0.1%[1.84 µM] | x | 15.8µM* | -37.2% | -0.7%
O=C1c2ccccc2C(=O)c2c1ccc(O)c2O | x | -2.0% | x | -12.5% | -43.3% | x
CCCCCCCC/C=C\CCCCCCCC(=O)N[C@@H](CO)Cc1ccc(O)cc1 | -1.4% | u | 3.1% | 31.6µM* | -32.3% | x
CCOc1cc(CNC(=O)Cn2c(-c3cccs3)cc3cc(F)ccc32)ccc1OC | x | -9.2% | x | x | x | x
C=CCOc1ccc(C2N3CC4(C)CN2CC(CCC)(C3)C4=O)cc1 (stereo not given) | 2.1% | -4.6% | -4.8% | -10.6% | -25.3% | -1.2%
Cc1c(NC(=O)c2cc(-c3cccc(Cl)c3)on2)c(=O)n(-c2ccccc2)n1C | x | 5.3% | x | 8.3% | 10.7%[10.9 µM] | x
CCCOc1ccccc1C(=O)N1CCCCC1CCN1CCCCC1 (stereo not given) | x | -2.9% | x | 22.4µM* | -10.0%[10.9 µM] | x
CCOc1ccc(Br)cc1S(=O)(=O)Nc1cccc(-c2ccc(OC)nn2)c1 | x | 14.2% | x | -16.7% | 1.8%[10.9 µM] | x
O=C(NCC1CCCO1)C1CC(c2ccc(Cl)c(Cl)c2)=NO1 (stereo not given) | -2.7% | -2.3% | 3.4% | -1.4% | -1.5% | -0.4%
COc1ccc(/C=N/NC(=O)c2ccc3c(c2)OCCO3)cc1[N+](=O)[O-] | x | x | x | -3.6% | x | x
CN(C)C(=O)c1ccc(-c2nc(Nc3ccncc3)c3ccccc3n2)cc1 | 0.0%[9.22 µM] | u | -2.9% | u | -7.1% | -0.1%
CCC1CCCCN1S(=O)(=O)c1ccc(C(=O)Nc2nnc(-c3cccs3)o2)cc1 (stereo not given) | 9.1% | 1.9% | 4.4% | 15.8µM* | -26.4% | -0.7%
O=C1c2ccc(O)c(O)c2C(=O)c2c(O)ccc(O)c21 | x | u | x | 5.01µM* | -18.2% | x
CCOc1ccc(NC(=O)c2c(C)oc3nc(C)nc(N4CCCC4)c23)cc1 | x | 2.4% | x | 13.2% | -5.2%[10.9 µM] | x
O=c1cc(C(F)(F)F)oc2c1ccc1ccccc12 | x | -5.1% | x | -1.3% | x | x
CSc1cccc(NC(=O)c2ccc3c(c2)CCCN3S(C)(=O)=O)c1 | x | 12.6µM* | x | u | -4.3%[10.9 µM] | x
Cc1ccccc1C(=O)N1CCCCC1CCN1CCCCC1 (stereo not given) | x | 0.9% | x | -24.7% | -12.9%[10.9 µM] | x
CN(C)c1ccc(-c2nc(NCc3cccnc3)c3ccccc3n2)cc1 | 6.3%[9.22 µM] | 5.01µM* | -3.3% | 3.98µM* | -47.2% | -0.5%

Screens: PubChem, National Center for Advancing Translational Sciences (NCATS)
